Read-out in test [1]: TIMP metallopeptidase inhibitor 2 (TIMP2), TIMP2 (gene 7077)
Put plainly: BSK_KF3CT_TIMP2: BioMAP Diversity Plus: KF3CT Assay for TIMP metallopeptidase inhibitor 2 (TIMP2) Biomarker Activity (AID 2283071). The following applies: primary human keratinocytes with fibroblasts; actives raise or lower the signal. The method in brief: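 Human primary keratinocyte/foreskin fibroblast co-culture dosed with chemical and sampled at 24 h. TIMP-2 levels quantified by ELISA; bidirectional fitting against DMSO negative control as baseline.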

Read-out in test [2]: Transforming growth factor beta 1 (TGFb1), TGFB1 (gene 7040)
Put plainly: BSK_KF3CT_TGFb1: BioMAP Diversity Plus: KF3CT Assay for Transforming growth factor beta 1 (TGFb1) Biomarker Activity (AID 2283072). Particulars: primary human keratinocytes with fibroblasts; actives raise or lower the signal. The method in brief: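 Human keratinocyte plus foreskin fibroblast primary co-culture, dosed with chemical for 24 h. TGF-b1 quantified by ELISA. Activity fitted bidirectionally against DMSO negative control as baseline.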

Read-out in test [3]: C-C motif chemokine 2 (Homo sapiens) (UniProt P13500)
Put plainly: BSK_KF3CT_MCP1: BioMAP Diversity Plus: KF3CT Assay for Monocyte Chemoattractant Protein 1 (MCP1/CCL2) Biomarker Activity (AID 2283073). The following applies: primary human keratinocytes with fibroblasts; actives raise or lower the signal. The method in brief:
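Keratinocytes and foreskin fibroblasts were co-cultured, dosed with chemical, and sampled 24 h later. MCP-1 was quantified by ELISA, and the endpoint was analyzed with bidirectional fitting using DMSO as negative control.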

Read-out in test [4]: Matrix Metallopeptidase 9 (MMP9), MMP9 (gene 4318)
Put plainly: BSK_KF3CT_MMP9: BioMAP Diversity Plus: KF3CT Assay for Matrix Metallopeptidase 9 (MMP9) Biomarker Activity (AID 2283074).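 On AC50: MMP9 protein level quantified by ELISA in the co-culture.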 Particulars: primary human keratinocytes with fibroblasts; actives raise or lower the signal. The method in brief:
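Human keratinocyte/foreskin fibroblast co-culture; compound added; 24 h; MMP-9 by ELISA; bidirectional fit vs DMSO baseline.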

Read-out in test [5]: urokinase plasminogen activator (uPA), PLAU (gene 5328)
Put plainly: BSK_KF3CT_uPA: BioMAP Diversity Plus: KF3CT Assay for urokinase plasminogen activator (uPA) Biomarker Activity (AID 2283075). Particulars: primary human keratinocytes with fibroblasts; actives raise or lower the signal. The method in brief: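 ELISA readout of uPA, analyzed for signal gain or loss relative to DMSO, from a human primary keratinocyte–foreskin fibroblast co-culture measured 24 h after chemical treatment.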

Read-out in test [6]: E-selectin (Homo sapiens) (UniProt P16581)
Put plainly: BSK_LPS_Eselectin: BioMAP Diversity Plus: LPS Assay for Eselectin Biomarker Activity (AID 2283077). Particulars: primary human HUVEC with PBMC; actives raise or lower the signal. A digest of the protocol: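 Signal of E-selectin, detected by ELISA, served as the endpoint; cells were umbilical vein endothelium with PBMC, read 24 h after treatment. DMSO defined baseline, and both increases and decreases were fitted.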

Read-out in test [7]: Interleukin-8 (IL8), CXCL8 (gene 3576)
Put plainly: BSK_LPS_IL8: BioMAP Diversity Plus: LPS Assay for Interleukin-8 (IL8) Biomarker Activity (AID 2283078). The following applies: primary human HUVEC with PBMC; actives raise or lower the signal. A digest of the protocol: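 Endothelial cells and PBMC from human donors are co-cultured, treated with chemicals and LPS, then assayed for IL-8 by ELISA after 24 h. Parallel SRB staining (0.1% SRB after 10% TCA fixation, 560 nm) flags cytotoxicity.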

A short description of test [8]: BSK_LPS_SRB: Viability Assessment in the BioMAP Diversity Plus: LPS Assay (AID 2283079).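 Further: total protein by sulforhodamine B absorbance as a cytotoxicity measure; measured one day after compound addition; fitted in both directions against DMSO so loss or gain of signal counts.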 Particulars: primary human HUVEC with PBMC. A digest of the protocol:
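Overt cytotoxicity was gauged by sulforhodamine B total-protein staining in a primary human vascular endothelial and mononuclear cell co-culture 24 h post-dosing. Activity was fitted in both directions relative to DMSO.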

Read-out in test [9]: Monocyte Chemoattractant Protein-1 (MCP1), CCL2 (gene 6347)
Put plainly: BSK_LPS_MCP1: BioMAP Diversity Plus: LPS Assay for Monocyte Chemoattractant Protein-1 (MCP1) Biomarker Activity (AID 2283081).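 On AC50: secreted MCP-1 protein quantified by ELISA in culture supernatant.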 Particulars: primary human HUVEC with PBMC; actives raise or lower the signal. The method in brief:
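LPS-stimulated HUVEC/PBMC co-culture; chemical, 24 h; MCP-1 by ELISA; bidirectional fit vs DMSO; cytotoxicity via SRB (0.1% stain, 10% TCA fix, 560 nm) in parallel wells.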

Test [10] in a line: BSK_LPS_PGE2: BioMAP Diversity Plus: LPS Assay for Prostaglandin E2 (PGE2) Biomarker Activity (AID 2283082). Particulars: primary human HUVEC with PBMC; actives raise or lower the signal. The method in brief: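 HUVEC plus PBMC co-culture stimulated with LPS; secreted PGE2 quantified by ELISA 24 h after chemical dosing. Activity fitted bidirectionally against DMSO as negative control and baseline; parallel SRB total-protein staining served as cytotoxicity check.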

Read-out in test [11]: Macrophage colony-stimulating factor (MCSF), CSF1 (gene 1435)
Put plainly: BSK_LPS_MCSF: BioMAP Diversity Plus: LPS Assay for Macrophage colony-stimulating factor (MCSF) Biomarker Activity (AID 2283083). The following applies: primary human HUVEC with PBMC; actives raise or lower the signal. The method in brief:
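Compound is added to a human vascular primary co-culture of umbilical vein endothelium and blood mononuclear cells. After 24 h, M-CSF is quantified by ELISA. Signal changes are fitted in both directions against DMSO.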

Read-out in test [12]: Tissue Factor, F3 (gene 2152)
Put plainly: BSK_LPS_TissueFactor: BioMAP Diversity Plus: LPS Assay for Tissue Factor Biomarker Activity (AID 2283084). Particulars: primary human HUVEC with PBMC; actives raise or lower the signal. The method in brief: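 In this co-culture system of umbilical vein endothelium with PBMC, stimulated with LPS, cell-surface CD142 is detected by ELISA at 24 h. Endpoint values derive from bidirectional fitting, DMSO serving as baseline.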

Read-out in test [13]: Tumor necrosis factor (Homo sapiens) (UniProt P01375)
Put plainly: BSK_LPS_TNFa: BioMAP Diversity Plus: LPS Assay for Tumour Necrosis Factor alpha (TNFa) Biomarker Activity (AID 2283085). Particulars: primary human HUVEC with PBMC; actives raise or lower the signal. A digest of the protocol:
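Human umbilical vein endothelial cells co-cultured with PBMC were exposed to test chemical and TNFa measured by ELISA 24 h after dosing. Bidirectional curve fitting was done relative to DMSO as negative control and baseline.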

Read-out in test [14]: Vascular cell adhesion molecule 1 (VCAM1), VCAM1 (gene 7412)
Put plainly: BSK_LPS_VCAM1: BioMAP Diversity Plus: LPS Assay for Vascular cell adhesion molecule 1 (VCAM1) Biomarker Activity (AID 2283086). Particulars: primary human HUVEC with PBMC; actives raise or lower the signal. A digest of the protocol: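 Human umbilical vein endothelial cells co-cultured with peripheral blood mononuclear cells under LPS stimulation were exposed to test chemical for 24 h. VCAM-1 levels were then measured by ELISA, with bidirectional curve fitting relative to DMSO as negative control and baseline.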

Read-out in test [15]: CD38, CD38 (gene 952)
Put plainly: BSK_SAg_CD38: BioMAP Diversity Plus: SAg Assay for CD38 Biomarker Activity (AID 2283087). The following applies: primary human HUVEC with PBMC; actives raise or lower the signal. The method in brief:
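Fluorescence ELISA of cell-surface CD38 served as the read-out, with either increase or decrease fitted against DMSO controls. Cells were a human umbilical vein endothelium plus PBMC co-culture under SEB/TSST-1 stimulation, measured 24 h after dosing.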

Read-out in test [16]: CD40, CD40 (gene 958)
Put plainly: BSK_SAg_CD40: BioMAP Diversity Plus: SAg Assay for CD40 Biomarker Activity (AID 2283088). Particulars: primary human HUVEC with PBMC; actives raise or lower the signal. The method in brief: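 Fluorescence ELISA read-out of CD40 from umbilical vein endothelium plus peripheral blood mononuclear cells, sampled 24 h after dosing. Values come from bidirectional curve fitting with DMSO as baseline.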

Read-out in test [17]: CD69, CD69 (gene 969)
Put plainly: BSK_SAg_CD69: BioMAP Diversity Plus: SAg Assay for CD69 Biomarker Activity (AID 2283089).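 On AC50: cell surface CD69 protein quantified by ELISA with fluorescence detection.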 The following applies: primary human HUVEC with PBMC; actives raise or lower the signal. A digest of the protocol: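 Endothelial/PBMC co-culture; chemical added; 24 h incubation; CD69 ELISA with fluorescence detection; bidirectional fit vs DMSO.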

Read-out in test [18]: Monocyte Chemoattractant Protein-1 (MCP1), CCL2 (gene 6347)
Put plainly: BSK_SAg_MCP1: BioMAP Diversity Plus: SAg Assay for Monocyte Chemoattractant Protein-1 (MCP1) Biomarker Activity (AID 2283090). Particulars: primary human HUVEC with PBMC; actives raise or lower the signal. The method in brief: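 MCP-1 levels in the endothelial–PBMC SAg co-culture were quantified by ELISA at 24 h post-dosing; both increases and decreases versus DMSO scored. Cytotoxicity monitored by SRB total protein in parallel cultures.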

Read-out in test [19]: Interleukin-1 alpha (IL1a), IL1A (gene 3552)
Put plainly: BSK_LPS_IL1a: BioMAP Diversity Plus: LPS Assay for Interleukin-1 alpha (IL1a) Biomarker Activity (AID 2283080). The following applies: primary human HUVEC with PBMC; actives raise or lower the signal. The method in brief:
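Measured: IL-1 alpha via ELISA at 24 h in LPS-activated human umbilical vein endothelium–PBMC co-culture. Baseline: DMSO, bidirectional fitting.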

Molecules are shown by their SMILES. “And” between values parts separate entries of the source, which are not always exact repeats. Equal entries are not always repeated. The source holds several records for some structures; these can differ, active in one and inactive in another. The source made the active and inactive calls. How the source made its calls: active means hit-call score of the fitted dose curve at least 0.9, where 1 is the maximum; inactive means score below 0.9.

Broadly, the AC50 is the concentration at which the activity in the assay is half-maximal.

Chain of E-selectin (Homo sapiens) (P16581 whole entry, looked up): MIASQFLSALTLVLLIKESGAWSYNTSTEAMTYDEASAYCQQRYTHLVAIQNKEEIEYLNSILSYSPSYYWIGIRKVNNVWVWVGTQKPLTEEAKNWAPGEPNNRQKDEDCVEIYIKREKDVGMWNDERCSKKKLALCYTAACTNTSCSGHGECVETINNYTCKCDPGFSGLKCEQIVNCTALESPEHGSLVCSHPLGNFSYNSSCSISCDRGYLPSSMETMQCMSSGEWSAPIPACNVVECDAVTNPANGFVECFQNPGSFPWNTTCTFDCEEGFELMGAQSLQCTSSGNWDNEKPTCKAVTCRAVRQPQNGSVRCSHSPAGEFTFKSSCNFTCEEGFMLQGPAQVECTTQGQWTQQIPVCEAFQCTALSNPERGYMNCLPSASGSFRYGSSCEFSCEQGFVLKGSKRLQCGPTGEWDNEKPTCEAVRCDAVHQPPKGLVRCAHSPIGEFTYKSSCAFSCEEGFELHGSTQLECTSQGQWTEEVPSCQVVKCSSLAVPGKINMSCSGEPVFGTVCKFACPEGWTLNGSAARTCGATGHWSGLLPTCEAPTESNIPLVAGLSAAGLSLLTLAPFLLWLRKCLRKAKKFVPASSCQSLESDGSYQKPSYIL
Chain of Tumor necrosis factor (Homo sapiens) (P01375 whole entry, looked up): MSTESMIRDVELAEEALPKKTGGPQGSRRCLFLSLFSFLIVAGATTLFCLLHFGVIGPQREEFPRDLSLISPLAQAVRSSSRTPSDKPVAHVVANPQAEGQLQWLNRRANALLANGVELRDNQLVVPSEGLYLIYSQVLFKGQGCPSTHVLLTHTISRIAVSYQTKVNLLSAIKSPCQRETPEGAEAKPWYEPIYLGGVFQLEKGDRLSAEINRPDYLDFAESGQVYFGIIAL

Regarding `Nc1ccc(N)c([N+](=O)[O-])c1`, the result in test [1], in test [2], in test [3], in test [4], in test [5] and in test [6] was inactive. The outcome in test [7], in test [8], in test [9], in test [10], in test [11] and in test [12] was inactive. For the same compound, the outcome in test [13], in [15], in [16] and in test [18] was inactive. Also, the figures for the AC50 in test [14] and in test [17] were 5.09 µM (active) and 8.69 µM (active), respectively.
On to `O=S1(=O)CC(Cl)(Cl)C(Cl)(Cl)C1`, for which the AC50 in [1] was 1.36 µM (active); in [2] it was 1.11 µM (active); in [3], 1.38 µM (active); in [4], 1.74 µM (active); in [5], 2 µM (active); in test [6] it was 1.1 µM (active). Also, the half-maximal activity concentration (AC50) in test [7] is 1.47 µM (active); in test [8], 5.01 µM (active); in test [9], 1.76 µM (active); in [11] it was 0.71 µM (active); in test [12], 0.538 µM (active); in test [13], 0.938 µM (active). For the same compound, the AC50 in test [14] is 0.797 µM (active); in test [15], 0.35 µM (active); in test [16] it was 0.48 µM (active); in test [17], 0.486 µM (active); in test [18] it was 0.807 µM (active). For the same compound, the result in [10] was inactive.
Regarding `O=C(O)C(F)(F)C(F)(F)C(F)(F)C(F)(F)C(F)(F)C(F)(F)C(F)(F)C(F)F`, the result in [1], in [3], in test [4], in test [5], in test [6] and in [8] was inactive. For the same compound, the outcome in test [19], in test [9], in [10], in [11], in [12] and in test [13] was inactive. Moreover, the outcome in test [14], in test [15], in [16], in [17] and in test [18] was inactive. For the same compound, in test [7], the half-maximal activity concentration (AC50) was 8.81 µM (active) and 17.9 µM (active).
In the case of `CCCO[Si](OCCC)(OCCC)OCCC`, the result in test [1], in test [3], in test [4], in test [5], in [6] and in [7] was inactive. Also, the result in test [8], in test [9], in [10], in test [11], in test [12] and in test [13] was inactive. The result in test [14], in test [15], in test [16], in test [17] and in test [18] was inactive. Moreover, the AC50 in test [7] was 3.97 µM (active).
As for `O=C(c1ccc(OCCN2CCCCC2)cc1)c1c(-c2ccc(O)cc2)sc2cc(O)ccc12`, the AC50 was 29.3 µM (active) in test [1]; 19.8 µM (active) in [2]; 29.1 µM (active) in [3]; 17.9 µM (active) in test [4]; 34.9 µM (active) in test [5]; 38.3 µM (active) in [6]. For the same compound, the AC50 in test [7] was 33.8 µM (active); in test [8], 26.7 µM (active); in test [9] it was 30.8 µM (active); in test [10] it was 20 µM (active); in [12], 35.9 µM (active); in test [13] it was 33.8 µM (active). Further, the AC50 in test [14] was 28.4 µM (active); in [15] it was 30.1 µM (active); in test [16], 19.4 µM (active); in test [17], 23 µM (active); in [18], 30.7 µM (active).
